SMN2 splice up: increases expression of the SMN2 splice variant; Potency, µM (titrated, usually from 46.1 µM), actives largely listed as activators; hit rate 2.8% among 210,000; AID 1458; HEK293 SMN2-luciferase splicing reporter, luminescence, 30-36 h; note: nearly all actives have a fitted effect of over 55% in size
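HEK293 cells carry an SMN2 […]–luciferase reporter in which exon 7 inclusion puts luciferase in frame. Cells were plated 10-12 h before compound addition, then incubated 30-36 h at 37C. ONE-Glo luminescence was read; sodium butyrate at 4.5 mM final served as control.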
ELG1 genotox: inducers of genotoxicity in HEK293T ELG1-luciferase cells. Potency, µM (highest dose often 46 µM), most hits filed as activators. hit rate 1.3% among 330,000. HEK293T ELG1-luciferase reporter, luminescence, 16 h. AID 504466; note: nearly all actives have a fitted effect of over 60% in size
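HEK293T cells expressing luciferase-tagged ELG1 were treated with compound or DMSO for 16 hr at 37°C. Luciferase activity was then read after 30 min with ONE-Glo at room temperature; rising signal flags genetic stress.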
FLuc modulator: firefly luciferase modulation, counter-screen for miR-21 project; purified FLuc, Km substrates, luminescence inhibition; Potency, µM (doses to about 57.5 µM), usual class: inhibitors; hit rate 6.9% among 360,000; AID 588342; note: nearly all actives have a fitted effect of over 55% in size
Target sequence (P08659 whole entry, looked up): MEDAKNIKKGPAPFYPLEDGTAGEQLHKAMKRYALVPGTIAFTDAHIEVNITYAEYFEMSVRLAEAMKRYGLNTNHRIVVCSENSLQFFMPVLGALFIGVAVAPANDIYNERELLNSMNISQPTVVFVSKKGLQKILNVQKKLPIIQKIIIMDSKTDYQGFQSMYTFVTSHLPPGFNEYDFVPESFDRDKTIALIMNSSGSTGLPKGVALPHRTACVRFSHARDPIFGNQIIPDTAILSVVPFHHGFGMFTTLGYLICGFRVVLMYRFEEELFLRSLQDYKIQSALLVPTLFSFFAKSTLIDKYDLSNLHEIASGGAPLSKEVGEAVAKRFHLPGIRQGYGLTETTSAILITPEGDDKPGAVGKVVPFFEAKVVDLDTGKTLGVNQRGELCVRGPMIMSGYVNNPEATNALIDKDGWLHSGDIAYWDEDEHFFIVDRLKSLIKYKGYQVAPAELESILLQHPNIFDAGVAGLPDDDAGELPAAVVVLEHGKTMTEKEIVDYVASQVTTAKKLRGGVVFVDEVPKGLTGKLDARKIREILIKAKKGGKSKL
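Purified P. pyralis luciferase (10nM final) with 10uM D-luciferin and 10uM ATP (Km levels) in 50mM Tris acetate pH 7.5, 10mM Mg acetate, 0.01% Tween-20, 0.05% BSA; qHTS 6-point titration, ~60 µM downward; luminescence read.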
NPC1 prom act: activators of NPC1 promoter; Huh7 NPC1 promoter luciferase reporter, 24 h; Potency, µM (top dose mostly 9.22 µM), usual class: activators; hit rate 2.4% among 320,000; AID 485313; note: nearly all actives have a fitted effect of over 60% in size
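In 1536-well qHTS, Huh7 cells harboring an NPC1 promoter–luciferase construct received compound for 24 h; activation was quantified by luminescence following luciferase reagent addition.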
Rab9 prom act: Rab9 promoter activation. Huh7 Rab9 promoter-luciferase reporter, luminescence, 24 h. Potency, µM (series often up to 9.22 µM), most hits filed as activators. hit rate 2.8% among 320,000. AID 485297; note: nearly all actives have a fitted effect of over 60% in size
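Cells were plated at 1500 per well in reduced-serum medium with 10% FBS and left 2 h. Compound in DMSO was then added for 24 h at 37 °C. Reporter signal was read by luminescence after 10 min with luciferase detection reagent.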
Luc counter: blocks Kinase-Glo luciferase, a counter-screen artifact. Q27757. Kinase-Glo luciferase, ATP luminescence, 8 min. Potency, µM (series often up to 38.3 µM), usual class: inhibitors. hit rate 0.28% among 200,000. AID 1379; note: nearly all actives have a fitted effect of over 60% in size
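Substrate mix (final 50 mM imidazole pH 7.2, 50 mM KCl, 7 mM MgCl2, 10 uM ATP, 0.01% Tween 20, 0.05% BSA) plus pin-tool compound, then Kinase-Glo detection mix; 8 min ambient, luminescence read.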
Large screens that a line does not name were inactive. Most compounds without a hit are left out; they make up all but 7.4% or so of the library. Calls come from the whole dose curve; as a rule, active = well fitted curve in the direction sought with a large enough effect; inconclusive = small, poorly fitted or top-dose-only effect, or another doubt; inactive = no such curve, though single readings can be large; an effect the other way counts as inactive or inconclusive.

CCc1nn2c(=O)cc(COC(=O)c3ccccc3NC(=O)c3ccc(C(C)(C)C)cc3)nc2s1	FLuc modulator 5.4µM (no result: SMN2 splice up, ELG1 genotox, NPC1 prom act, Rab9 prom act, Luc counter)
COc1ccc(C(=O)NCC(C)(C)N2CCOCC2)cc1S(=O)(=O)N1CCCC1	none (no result: SMN2 splice up, Luc counter)
COc1ccc(S(=O)(=O)Nc2cccc(-c3ccc(N4CCCCC4)nn3)c2)cc1F	FLuc modulator 2.7µM (no result: SMN2 splice up, ELG1 genotox, NPC1 prom act, Rab9 prom act, Luc counter)
CCOC(=O)c1cccc(NC(=O)c2cc3sccc3n2C)c1	SMN2 splice up 14.1µM, ELG1 genotox inconclusive, FLuc modulator 23.9µM, NPC1 prom act 0.355µM, Rab9 prom act 0.891µM
O=C(Nc1ccc2c(c1)OCCO2)c1c(F)cccc1F	SMN2 splice up 12.6µM, ELG1 genotox 3.26µM, FLuc modulator 6.01µM, NPC1 prom act 2.51µM, Rab9 prom act 3.16µM
CC(C)(C)[C@H]1COC(=O)CC/C=C\C[C@@H](CC(=O)N(CCO)Cc2ccccc2)C(=O)N1	none (no result: SMN2 splice up, FLuc modulator, NPC1 prom act, Rab9 prom act, Luc counter)
CCCc1cc2c(OC(=O)CC)c(-c3ccc(C(=O)OCC)o3)c(=O)oc2cc1OC	FLuc modulator 23.9µM
Cc1c(N=C2C=C(Br)C(=O)C(Br)=C2)c(=O)n(-c2ccccc2)n1C	FLuc modulator 15µM, Luc counter inconclusive
COc1cccc(OCC(O)CN2CCN(C)CC2)c1 (centres undefined)	none (no result: SMN2 splice up, Luc counter)
CC(C)(C)NS(=O)(=O)c1ccc(NC(=O)c2cc(-c3ccccc3)nc3ccccc23)cc1	none
O=C(c1ccc(F)cc1F)N1CCCN(c2nc(-c3ccccc3)ns2)CC1	none (no result: SMN2 splice up, Luc counter)
COc1cccc(-c2ccc3nnc(SCC(=O)Nc4ccc(NC(C)=O)cc4)n3n2)c1	none (no result: SMN2 splice up, Luc counter)
O=C1N/C(=C/c2ccsc2)C(=O)N1c1ccccc1	ELG1 genotox inconclusive, FLuc modulator inconclusive, NPC1 prom act inconclusive, Rab9 prom act 2.8µM
CCCCc1ccc(-c2ccc(Br)cc2O)nc1	SMN2 splice up inconclusive, ELG1 genotox 1.3µM, FLuc modulator 0.85µM, NPC1 prom act 1.4µM, Rab9 prom act 0.79µM
Cc1ccc(C(=O)/C=C/Nc2ccc3c(c2)OCO3)cc1	SMN2 splice up inconclusive, ELG1 genotox inconclusive, FLuc modulator 0.27µM, NPC1 prom act 0.71µM, Rab9 prom act 0.71µM
CCOc1ccc(Nc2oc(-c3ccc(Cl)cc3)nc2C#N)cc1	SMN2 splice up inconclusive, ELG1 genotox inconclusive, FLuc modulator inconclusive
O=C(O)COc1ccc(C(=O)c2ccccc2)cc1	FLuc modulator inconclusive (no result: SMN2 splice up, Luc counter)
COc1cc(CCN2C(=O)c3cccc4cccc(c34)C2=O)c(S(=O)(=O)NCCCO)cc1OC	FLuc modulator 21µM
CC1CCCCN1C(=O)COC(=O)c1n[nH]c2ccccc12 (centres undefined)	ELG1 genotox 18µM, FLuc modulator 15µM, Rab9 prom act inconclusive
Cc1ccc(S(=O)(=O)N(C)CC(=O)Nc2ccc(C)cn2)cc1	Rab9 prom act inconclusive (no result: SMN2 splice up, Luc counter)
COC(=O)C1=C(C)NC(=O)/C1=C\c1cc(C)n(-c2cc(C)cc(C)c2)c1C	none
CC(=O)c1ccc(NC(=O)CSc2nnc(NC(=O)C3CC3)s2)cc1	FLuc modulator inconclusive (no result: SMN2 splice up, Luc counter)
C/C(=N/Oc1nc(C)cc(C)n1)c1ccc(Cl)cc1Cl	none
O=C(N/N=C/c1ccccc1Cl)c1ccc(F)cc1	ELG1 genotox inconclusive, FLuc modulator 2.7µM, NPC1 prom act 2.2µM, Rab9 prom act 2.5µM
C=C1CCN([C@@H](C)C(=O)NCCCCCC)S(=O)(=O)c2ccccc21	none (no result: SMN2 splice up, Luc counter)
Cc1ccc(C(=O)COC(=O)c2cccs2)cc1	SMN2 splice up inconclusive, ELG1 genotox inconclusive, FLuc modulator 0.151µM, NPC1 prom act 0.794µM, Rab9 prom act 0.447µM, Luc counter inconclusive
Cc1[nH][nH]c(=O)c1N=Nc1ccccc1Cl	FLuc modulator 15.1µM (no result: SMN2 splice up, Luc counter)
Cc1ccc(-c2cc(C(=O)NCc3cnn(C)c3C)c3cc(Br)ccc3n2)cc1	FLuc modulator 2.13µM
COc1ccc(Nc2oc(-c3ccccc3)nc2C#N)cc1	SMN2 splice up inconclusive, ELG1 genotox inconclusive, FLuc modulator inconclusive, NPC1 prom act 1.78µM, Rab9 prom act 1.58µM
CN(C)/C=N/N(C)c1ncccc1[N+](=O)[O-]	none (no result: SMN2 splice up, Luc counter)
Cc1ccccc1NC(=O)CN1C(=O)NC2(CCCCCCC2)C1=O	none (no result: SMN2 splice up, Luc counter)
Cc1ccc(C(=O)Nc2ccc(O)c(C(=O)O)c2)o1	FLuc modulator inconclusive
CCN=C1S/C(=C\c2ccc(-c3cccc(C(=O)O)c3)o2)C(=O)N1CC	SMN2 splice up 3.55µM, ELG1 genotox 1.64µM, FLuc modulator 0.757µM, NPC1 prom act 0.631µM, Rab9 prom act 0.398µM
CC(C)C[C@@H](CC(=O)N[C@@H](CCC(=O)O)CC(=O)O)NC(=O)[C@@H]1CNCC[C@H]1NC(=O)C[C@@H](NC(=O)C[C@H](Cc1c[nH]c2ccccc12)NC(=O)[C@@H]1CCCC[C@H]1N)C(C)C	none (no result: ELG1 genotox, FLuc modulator, NPC1 prom act, Rab9 prom act)

Screening data: PubChem, National Center for Advancing Translational Sciences (NCATS)
